Results filed as inconclusive are left out. Values without a mark were called inactive. Active and inactive are the calls of the source. The call rests on the fitted dose curve.
Assay: qHTS for Inhibitors of the Functional Ribonucleoprotein Complex (vRNP) of Lymphocytic Choriomeningitis Arenaviruses (LCMV): LCMV Confirmatory Screen - GLuc reporter signal
Conditions: LCMV minigenome vRNP, Gaussia luciferase reporter; series mostly up to 53.9 µM; activity change, negative = inhibition: at the top concentration

Row | Compound | Potency | activity change, negative = inhibition
1 | Cc1cc2c(C(C)C)c(O)c(O)c(C=O)c2c(O)c1-c1c(C)cc2c(C(C)C)c(O)c(O)c(C=O)c2c1O | 6.11 µM (active) | 
2 | CCN(CC)C(=O)N[C@@H]1C=C2c3cccc4[nH]cc(c34)C[C@@H]2N(C)C1 |  | -19.4%
3 | Nc1ccc([N+](=O)[O-])cc1O | 62.7 µM (active) | 
4 | Fc1ccc(CNc2ncnc3ccc(F)cc23)cc1 | 8.63 µM (active) | 
5 | CN1CCN(C2=Nc3cc(Cl)ccc3Nc3ccccc32)CC1 | 30.6 µM (active) | 
6 | O=C1Cc2cc(CCN3CCN(c4nsc5ccccc45)CC3)c(Cl)cc2N1 |  | -22.9%
7 | COc1ccc2c(c1OC)CN1CCc3cc4c(cc3C1C2)OCO4 (configuration not stated) | 24.3 µM (active) | 
8 | Cn1cc(-c2ccncc2)c(-c2ccc(OCc3ccc4ccccc4n3)cc2)n1 | 24.3 µM (active) | 
9 | CCCCCC[C@H]1C(=O)O[C@H](C)[C@H](NC(=O)c2cccc(NC=O)c2O)C(=O)O[C@@H](C)[C@@H]1OC(=O)CC(C)C | 0.0343 µM (active) | 
10 | CCCCCN=C(N)N/N=C/c1c[nH]c2ccc(OC)cc12 | 9.68 µM (active) | 
11 | C=C(C)C1Cc2c(ccc3c2OC2COc4cc(OC)c(OC)cc4C2C3=O)O1 (configuration not stated) | 0.0153 µM (active) | 
12 | CCc1cncnc1N1CCN(Cc2nc3ccc(C(F)(F)F)cc3[nH]2)CC1 | 4.44 µM (active) | 
13 | Clc1nccc2c1ccc1ccccc12 |  | -21.7%
14 | O=C(Nc1ccc([N+](=O)[O-])cc1Cl)c1cc(Cl)ccc1O | 0.863 µM (active) | 
15 | Cc1ccc2c(c1)C1CN(C)CCC1N2 (configuration not stated) |  | -10.8% [at 19.4 µM]
16 | NC(=O)N/N=C/c1ccc([N+](=O)[O-])o1 | 24.3 µM (active) | 
17 | C=C(C)[C@H]1Cc2c(ccc3c2O[C@@H]2COc4cc(OC)c(OC)cc4[C@@H]2C3=O)O1 | 0.0544 µM (active) | 
18 | C=C1CC[C@@H]2[C@](C)(CO)[C@H](O)CC[C@@]2(C)[C@@H]1/C=C/C1=CCOC1=O | 21.7 µM (active) | 
19 | COc1cc2c(cc1OC)CC(=O)N(CCCN(C)C[C@H]1Cc3cc(OC)c(OC)cc31)CC2 |  | -0.473%
20 | Cc1ncc([N+](=O)[O-])n1CC(C)O (configuration not stated) |  | 5.61%
21 | CC1OC(=O)[C@@H](C(C)C)NC(=O)C(C(C)C)OC(=O)[C@H](C(C)C)NC(=O)C(C)OC(=O)[C@@H](C(C)C)NC(=O)C(C(C)C)OC(=O)[C@H](C(C)C)NC(=O)C(C)OC(=O)[C@@H](C(C)C)NC(=O)C(C(C)C)OC(=O)[C@H](C(C)C)NC1=O (some centres not stated) | 0.153 µM (active) | 
22 | CC[C@@]1([C@@H]2O[C@@H]([C@H]3O[C@@](O)(CO)[C@H](C)C[C@H]3C)C[C@H]2C)CC[C@H]([C@]2(C)CC[C@]3(C[C@H](O)[C@@H](C)[C@@H]([C@@H](C)[C@@H](OC)[C@H](C)C(=O)O)O3)O2)O1 | 0.168 µM (active) | 
23 | S=C(NCc1ccc2c(c1)OCO2)N1CCN(c2ncnc3c2oc2ccccc23)CC1 | 2.22 µM (active) | 
24 | Oc1cc(Cl)ccc1Oc1ccc(Cl)cc1Cl | 22.2 µM (active) | 
25 | CC(C)(C)C1CCC(CC2=C(O)c3ccccc3C(=O)C2=O)CC1 (configuration not stated) | 6.11 µM (active) | 
26 | COC(=O)c1nc(Cl)c(Cl)nc1N | 1.72 µM (active) | 
27 | N#CC(=C(\N)Sc1ccccc1N)/C(C#N)=C(/N)Sc1ccccc1N | 27.3 µM (active) | 

Source: PubChem BioAssay AID1347084 (National Center for Advancing Translational Sciences (NCATS), 2019)
